# Inconclusive results are not listed. Unmarked numbers belong to inactive results. Activity calls are given as the source filed them. Calls follow the shape of the dose curve; as a rule, active = well fitted inhibition curve with a large enough effect; inconclusive = small, poorly fitted or top-dose-only effect; inactive = flat fitted curve, though single readings scatter.
# Assay: CHOP2 Reporter Counterscreen Assay for Inhibitors of Ubiquitin-specific Protease USP2a;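 also: activated enterokinase alone at 50 pM in a cell-free format rather than USP2a or CHOP2; nearly all actives have a fitted effect of over 55% in size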
# Details: purified enterokinase, fluorogenic substrate, 485/531 nm; series mostly up to 38.3 µM; activity change, negative = inhibition: at the top concentration
# Procedure, shortened: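 Fluorescence (485/531 nm) read 10 min after adding 25nM reporter substrate to 50 pM activated EK preincubated 30 min RT with compound; Tris pH 8.0/CaCl2/CHAPS buffer. Data normalized to buffer-alone inhibition; concentration-response curves fitted.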
# % is scaled to controls: 0 for no effect and ±100 for the full control effect; potency is read from the fitted curve at half-maximal effect.
Compound,"activity change, negative = inhibition [%]",Potency
CC(=O)Nc1ccc(NC(=O)C2CCCN(S(=O)(=O)c3ccc(Cl)cc3)C2)cc1 (stereo not drawn),1.55,–
CCOC(=O)COc1c(OC)cc(Cl)cc1C1Nc2ccccc2C(=O)N1c1ccccc1 (stereo not drawn),-2.56,–
COc1cc2c(C(=O)N3CCN(c4cccc(Cl)c4)CC3)cn(CC(C)C)c(=O)c2cc1OC,-1.58,–
CN=c1scc(-c2ccccc2F)n1/N=C/c1ccc(O)c(O)c1O,–,10 µM (active)
O=C(CSc1ccc(Br)c2cccc(Cl)c12)Nc1ccc(S(=O)(=O)Nc2nccs2)cc1,–,11.2 µM (active)
Cn1ccc(=Nc2ccc(NC(=O)c3ccc(N=c4ccn(C)c5ccc([N+](=O)[O-])cc45)cc3)cc2)cc1,-2.45,–
O=C(COC(=O)c1c2c(nc3ccccc13)/C(=C/c1ccco1)CC2)NC1CCCC1,–,2 µM (active)
COc1ccc(S(=O)(=O)NCCSCc2ccco2)cc1OC,–,10 µM (active)
C#CCOCCOCCOCCNc1nc(N2CCN(C(=O)CCCCCCCCCCNC(=O)[C@H](CO)n3cc(CCCSC)nn3)CC2)nc(N2CCN(C(=O)CCCCCCCCCCNC(=O)[C@H](CCCN=C(N)N)n3cc(C[C@@H](C)CC)nn3)CC2)n1,–,3.98 µM (active)
CN(C)S(=O)(=O)c1ccc(C(=O)NCCN=C2NS(=O)(=O)c3ccccc32)cc1,0.218,–
O=C(NC1CCCCC1)C(c1ccco1)N(Cc1ccco1)C(=O)c1ccco1 (stereo not drawn),-14.8,–
Cc1cnc(N)c2c(=O)oc3ccccc3c12,1.83,–
O=C(COC(=O)c1ccc(NS(=O)(=O)c2cccs2)cc1)Nc1nc2c(F)c(F)c(F)cc2s1,–,10 µM (active)
